In PubChem BioAssay AID942 (National Center for Advancing Translational Sciences (NCATS), 2007):
Inconclusive results are not listed. The source made the active and inactive calls. Calls follow the shape of the full dose curve.

Assay: Confirmation Concentration-Response Assay for Anthrax Lethal Toxin Internalization

SMILES	Potency
COc1cc([C@@H]2c3cc4c(cc3[C@H](OC(C)=O)[C@H]3COC(=O)[C@H]23)OCO4)cc(OC)c1OC	794 nM (active)
COc1ccc2c(c1OC)C(=O)OC2c1ccc(O)cc1 (stereo unspecified)	inactive
COc1cc([C@@H]2c3cc4c(cc3[C@H](O)[C@H]3COC(=O)[C@H]23)OCO4)cc(OC)c1OC	794 nM (active)
COc1cc2c(OC(C)=O)c3c(c(-c4ccc5c(c4)OCO5)c2cc1OC)C(=O)OC3	39.8 nM (active)
O=C(Nc1ccc([N+](=O)[O-])cc1Cl)c1cc(Br)ccc1O	794 nM (active)
Cc1ccc2oc(=O)c3cnn(CC(=O)Nc4ccccc4N4CCN(C)CC4)c3c2c1	2000 nM (active)
O=C(Nc1ccc([N+](=O)[O-])cc1Cl)c1ccccc1O	6310 nM (active)
O=C(Nc1ccc([N+](=O)[O-])cc1Cl)c1cc(Cl)cc(Cl)c1O	3980 nM (active)
Cc1ccc2c(c1)-c1c(cnn1CC(=O)Nc1ccccc1N1CCN(C)CC1)CO2	3980 nM (active)
Nc1ccc(NC(=O)c2cc(Cl)ccc2O)c(Cl)c1	inactive
Cc1ccc2oc(=O)c3cnn(CC(=O)N4CCN(c5ccccc5)CC4)c3c2c1	5010 nM (active)
COc1cc2c(O)c3c(c(-c4ccc5c(c4)OCO5)c2cc1OC)C(=O)OC3	50.1 nM (active)
COc1ccc2c(c1OC)C(=O)OC2CC(=O)c1ccc2c(c1)OCO2 (stereo unspecified)	inactive
COc1ccc(C2C3=C(COC3=O)Oc3cc4c(cc32)OCO4)cc1OC (stereo unspecified)	inactive
COc1ccc(Cl)cc1C(=O)Nc1ccc([N+](=O)[O-])cc1Cl	inactive
O=C(Nc1c(Cl)cc([N+](=O)[O-])cc1Cl)c1cc(Cl)cc(Cl)c1O	10000 nM (active)
